Data on 14 compounds can be found in PubChem BioAssay AID602256 (National Center for Advancing Translational Sciences (NCATS), 2012).

Structures are written as SMILES. Inconclusive results are not listed. Unmarked numbers belong to inactive results. Calls of active or inactive are those of the source. Calls follow the shape of the dose curve; as a rule, active = well fitted curve in the direction sought with a large enough effect; inconclusive = small, poorly fitted or top-dose-only effect, or another doubt; inactive = no such curve, though single readings can be large or run the other way.

Sequence of Relaxin receptor 1 (Homo sapiens) (Q9HBX9 whole entry, looked up): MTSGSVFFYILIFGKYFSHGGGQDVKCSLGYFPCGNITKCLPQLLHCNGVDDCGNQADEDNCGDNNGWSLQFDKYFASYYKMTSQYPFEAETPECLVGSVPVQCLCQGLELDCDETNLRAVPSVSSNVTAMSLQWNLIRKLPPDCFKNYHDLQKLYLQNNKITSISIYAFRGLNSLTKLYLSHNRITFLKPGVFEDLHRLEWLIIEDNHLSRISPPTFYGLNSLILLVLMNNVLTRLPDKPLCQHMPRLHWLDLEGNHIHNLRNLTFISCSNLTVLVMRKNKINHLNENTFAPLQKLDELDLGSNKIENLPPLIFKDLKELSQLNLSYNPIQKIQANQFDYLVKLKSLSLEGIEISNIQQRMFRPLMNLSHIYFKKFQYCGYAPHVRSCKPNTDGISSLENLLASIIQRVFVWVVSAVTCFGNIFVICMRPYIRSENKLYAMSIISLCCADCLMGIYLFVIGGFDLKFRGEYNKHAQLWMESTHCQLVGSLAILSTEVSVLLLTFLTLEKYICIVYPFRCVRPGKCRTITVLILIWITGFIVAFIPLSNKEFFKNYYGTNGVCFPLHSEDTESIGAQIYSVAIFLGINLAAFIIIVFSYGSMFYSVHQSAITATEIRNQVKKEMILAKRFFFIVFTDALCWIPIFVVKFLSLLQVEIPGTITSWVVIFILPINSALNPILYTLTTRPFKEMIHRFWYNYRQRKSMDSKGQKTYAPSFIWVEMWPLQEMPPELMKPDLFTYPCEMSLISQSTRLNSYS

The target of this assay is Relaxin receptor 1 (Homo sapiens) (UniProt Q9HBX9). Kind of assay: qHTS Assay for Agonists of the Relaxin Receptor RXFP1: RXFP1 SAR. Conditions: HEK293T-RXFP1 cAMP TR-FRET, 30 min; efficacy: stronger effect = higher value. The source says:
The relaxin hormone is involved in the variety of biological functions in normal tissues and diseases. The role of relaxin is well-established in female reproduction and parturition, mammary gland and endometrial development, maintenance of myometrial quiescence during pregnancy. Relaxin signaling through its G protein-coupled receptor (GPCR) RXFP1 results in ECM remodeling through regulation of collagen deposition, cell invasiveness, proliferation and overall tissue homeostasis. […] Recombinant human relaxin (rhRlx) is currently being tested in clinical trials as a protective agent in congestive heart failure, in treating severe preeclampsia, and as an anti-fibrotic agent in systemic sclerosis. Upon relaxin binding RXFP1 activation leads to the activation of adenylate cyclase (AC) via Gs. cAMP will activate PKA, which phosphorylates many signaling proteins. Thus, detection of cAMP increase is an easy and reliable indication of relaxin receptor activation. To screen for agonists of the relaxin receptor, a HEK293T cell line stably transfected with RXFP1 was used. RXFP1 activation was assayed by changes in cAMP levels as detected with a time-resolved fluorescence energy transfer (TR-FRET) cAMP detection kit. NIH Chemical Genomics Center [NCGC] NIH Molecular Libraries Probe Production Centers Network [MLPCN] MLPCN Grant: R03 MH085705-01A1 Assay Submitter (PI): Alexander Agoulnik
This is a cell-based assay for cAMP second messenger response to screen for agonists of the RXFP1 receptor. The assay was conducted in the presence of a PDE4 inhibitor (Ro 20174). The cells were lysed and the cAMP levels were measured with a TR-FRET cAMP kit. Presence of cAMP in the cell lysate disrupts binding between the cryptate-labeled anti-cAMP and d2-labeled cAMP pair, leading to a decrease in the TR-FRET signal. Data were normalized to the controls for basal activity (buffer only) and 100% activity (29 nM porcine relaxin). The EC50 values were determined from concentration-response data modeled with the standard Hill equation 1536-well assay protocol for the HEK293 RXFP1 cAMP assay: (1) Add 3 ul HEK293 RXFP1 cell culture. 2000 cells/well in DMEM/F12, 10% FBS, 1x Pen/Strep (dispensed offline with MultiDrop Combi). (2) Incubate 16-24 hr at 37C, 5% CO2. (3) Add 1 ul 400uM Ro20174 in DPBS, 0.05% BSA, 0.005% Tween 20. (3) Add 23 nl compounds in DMSO solution. Final concentration was 0.5 - 58 uM. (4) Incubate 30 min at 37C, 5% CO2. (5) Add 1 ul cAMP-d2 in lysis buffer (HTRF cAMP HiRange kit, CisBio). (6) Add 1 ul anti-cAMP antibody-cryptate in lysis buffer (HTRF cAMP HiRange kit, CisBio). (7) Incubate 30 min at room temperature. (6) Detect the assay plate in a ViewLux plate reader (PerkinElmer) with Ex=320 nm, Em1=615 nm and Em2=665 nm. Keywords: relaxin, RXFP1, RXFP2, G-protein coupled receptor, cAMP, agonist, high throughput screening, MLSMR, MLSCN, NIH Roadmap, qHTS and NCGC
Background: qHTS replaces the single test concentration by a dilution series.
Regarding `O=C(NCc1cccc(C(F)(F)F)c1)c1ccccc1NC(=O)C1CCCCC1`, the efficacy was 4.71%.

For the compound `CCOc1ccccc1C(=O)Nc1ccccc1CNc1cccc(S(=O)(=O)C(F)(F)F)c1`, the Potency is 2650 nM (active).

Consider `O=C(Nc1cccc(C(F)(F)F)c1)c1ccccc1NC(=O)c1ccccc1OC(F)(F)F`, for which the Potency was 1180 nM (active).

For `COc1ccccc1C(=O)Nc1ccccc1C(=O)Nc1cccc(S(=O)(=O)C(F)(F)F)c1`, the Potency is 188 nM (active).

Consider `O=C(Nc1cccc(Cl)c1)c1ccccc1NC(=O)C1CCCCC1`, for which the Potency was 3340 nM (active).

In the case of `O=C(Nc1cccc(C(F)(F)F)c1)c1ccccc1NC(=O)C1CCC1`, the Potency is 2970 nM (active).

With `CCCOc1ccccc1C(=O)Nc1ccccc1C(=O)Nc1cccc(S(=O)(=O)C(F)(F)F)c1`, the Potency is 52.9 nM (active).

Take `CCOc1ccccc1C(=O)Nc1ncccc1C(=O)Nc1cccc(S(=O)(=O)C(F)(F)F)c1`: the Potency was 1670 nM (active).

As for `COc1ccccc1C(=O)Nc1cccc(C(=O)Nc2cccc(C(F)(F)F)c2)c1`, the efficacy is 1.37%.

On to `O=C(Nc1cccc(C(F)(F)F)c1)c1ccccc1NC(=O)C1CCCC1`, for which the Potency is 2360 nM (active).

With `CCOc1ccccc1C(=O)Nc1ccncc1C(=O)Nc1cccc(S(=O)(=O)C(F)(F)F)c1`, the Potency was 747 nM (active).

Consider `CCOc1ccccc1-c1nc2c(C(=O)Nc3cccc(S(=O)(=O)C(F)(F)F)c3)cccc2[nH]1`, for which the efficacy was 4.9%.

In the case of `CCCCC(=O)Nc1ccccc1C(=O)Nc1cccc(C(F)(F)F)c1`, the Potency is 5290 nM (active).

As for `O=C(Nc1cccc(-c2cccc(C(F)(F)F)c2)c1)c1ccccc1NC(=O)C1CCCCC1`, the efficacy was 15%.
